Assay results published in PubChem BioAssay AID1159580 (chemical genetic matrix, 2015).
“And” between values parts separate entries of the source, which are not always exact repeats. Equal values may be shown once. Screen size: about 5,500 compounds; about 2,000 (36%) were called active. Not shown: some 18% with an inconclusive outcome. No stated cut-off is given here; in the data, active means normalized growth mostly below about 0.91 (no sharp cut-off); inconclusive means no clear call, values can overlap the other calls; inactive means mostly above about 0.92. Some of the results follow.

Experiment: chemical genetic growth profiling, strain panel (AID 1159580);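 further: tested at 20 µM; growth read once vehicle control cultures reached saturation at 30 °C; 1 = growth at the plate median or of vehicle wells; lower values mean less growth of the strain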
Conditions: growth OD
[1] = S. cerevisiae deletion strains, locus YAL013W, strain DEP1, hits give low values
[2] = S. cerevisiae deletion strains, locus YBR229C, strain ROT2, hits give low values
[3] = S. cerevisiae deletion strains, locus YDL101C, strain DUN1, hits give low values
[4] = S. cerevisiae deletion strains, locus YDR150W, strain NUM1, hits give low values
[5] = S. cerevisiae deletion strains, locus YEL061C, strain CIN8, hits give low values
[6] = S. cerevisiae deletion strains, locus YGR078C, strain PAC10, hits give low values
[7] = S. cerevisiae deletion strains, locus YGR229C, strain SMI1, hits give low values
[8] = S. cerevisiae deletion strains, locus YHR030C, strain SLT2, hits give low values
[9] = S. cerevisiae deletion strains, locus YKL190W, strain CNB1, hits give low values
[10] = S. cerevisiae deletion strains, locus YLR039C, strain RIC1, hits give low values
[11] = S. cerevisiae deletion strains, locus YMR263W, strain SAP30, hits give low values
[12] = S. cerevisiae deletion strains, locus YMR307W, strain GAS1, hits give low values
[13] = S. cerevisiae deletion strains, locus YNL153C, strain GIM3, hits give low values
[14] = S. cerevisiae deletion strains, locus YOL006C, strain TOP1, hits give low values
[15] = S. cerevisiae deletion strains, locus YPL055C, strain LGE1, hits give low values
[16] = S. cerevisiae deletion strains, locus YPL241C, strain CIN2, hits give low values
[17] = S. cerevisiae deletion strains, locus YHR079C, strain IRE1, hits give low values
[18] = S. cerevisiae deletion strains, locus YJL095W, strain BCK1, hits give low values
[19] = S. cerevisiae deletion strains, locus YJR066W, strain TOR1, hits give low values
[20] = S. cerevisiae deletion strains, locus YLR113W, strain HOG1, hits give low values
[21] = S. cerevisiae deletion strains, locus YNL183C, strain NPR1, hits give low values
[22] = S. cerevisiae deletion strains, locus YOR231W, strain MKK1, hits give low values
[23] = S. cerevisiae deletion strains, locus YPL256C, strain CLN2, hits give low values

Measured: normalized growth

COC(=O)c1cc(OC)c(OC)cc1-n1c(C)ccc1C
inactive: [1] 0.999 | [2] 0.994 | [3] 0.975 | S. cerevisiae deletion strains, locus YDL134C, strain PPH21, hits give low values 1.03 | [4] 0.947 | [5] 1.01 | [6] 0.987 | [7] 1 | [8] 0.999 | S. cerevisiae deletion strains, locus YHR087W, strain rtc3, hits give low values 0.983 | S. cerevisiae deletion strains, locus YJR043C, strain POL32, hits give low values 0.985 | S. cerevisiae deletion strains, locus YJR075W, strain HOC1, hits give low values 0.963 | [9] 1.01 | [10] 0.993 | S. cerevisiae deletion strains, locus YLR058C, strain SHM2 (second series), hits give low values 0.995 | S. cerevisiae deletion strains, locus YLR085C, strain ARP6, hits give low values 1.01 | S. cerevisiae deletion strains, locus YLR262C, strain YPT6, hits give low values 0.957 | S. cerevisiae deletion strains, locus YML094W, strain GIM5, hits give low values 1 | S. cerevisiae deletion strains, locus YMR219W, strain ESC1, hits give low values 0.998 | [11] 0.91 | [12] 0.948 | [13] 0.983 | S. cerevisiae deletion strains, locus YNL298W, strain CLA4 (second series), hits give low values 1.02 | S. cerevisiae deletion strains, locus YNL322C, strain KRE1, hits give low values 0.99 | S. cerevisiae deletion strains, locus YNR030W, strain Alg12, hits give low values 1.01 | [14] 1 | [15] 0.877 | [16] 1 | S. cerevisiae deletion strains, locus YPR135W, strain CTF4, hits give low values 0.915 | S. cerevisiae strains, strain wild type, hits give low values 1.01

CC(=O)O[C@@H]1CC2C(C)(C)C(=O)CC[C@]2(C)C2CC[C@]3(C)C(=CC(=O)O[C@H]3c3ccoc3)[C@@]21C (stereo partly specified)
inactive: [1] 0.988 | S. cerevisiae deletion strains, locus YBR021W, strain FUR4, hits give low values 0.989 | [2] 0.939 | S. cerevisiae deletion strains, locus YCL029C, strain bik1, hits give low values 0.985 | S. cerevisiae deletion strains, locus YDL035C, strain GPR1, hits give low values 0.964 | S. cerevisiae deletion strains, locus YDL074C, strain BRE1, hits give low values 0.954 | [3] 1 | S. cerevisiae deletion strains, locus YDL185W, strain tfp1, hits give low values 0.966 | S. cerevisiae deletion strains, locus YDL192W, strain arf1, hits give low values 0.971 | S. cerevisiae deletion strains, locus YDR101C, strain arx1, hits give low values 0.959 | S. cerevisiae deletion strains, locus YDR162C, strain NBP2, hits give low values 0.98 | S. cerevisiae deletion strains, locus YDR318W, strain mcm21, hits give low values 0.992 | S. cerevisiae deletion strains, locus YDR388W, hits give low values 0.995 | S. cerevisiae deletion strains, locus YDR502C, strain sam2, hits give low values 1.01 | [5] 0.972 | S. cerevisiae deletion strains, locus YER110C, hits give low values 0.978 | S. cerevisiae deletion strains, locus YER155C, strain BEM2, hits give low values 0.991 | S. cerevisiae deletion strains, locus YER167W, strain BCK2, hits give low values 0.97 | S. cerevisiae deletion strains, locus YGL078C, strain dbp3, hits give low values 1.01 | S. cerevisiae deletion strains, locus YGL086W, strain mad1, hits give low values 0.998 | S. cerevisiae deletion strains, locus YGL248W, strain PDE1, hits give low values 0.999 | [6] 1.02 | S. cerevisiae deletion strains, locus YGR135W, strain pre9, hits give low values 1.07 | S. cerevisiae deletion strains, locus YGR252W, strain gcn5, hits give low values 1.03 | [8] 1.06 | S. cerevisiae deletion strains, locus YHR079C, strain IRE1 (second series), hits give low values 0.975 | [17] 1.04 | S. cerevisiae deletion strains, locus YHR094C, strain hxt1, hits give low values 0.991 | S. cerevisiae deletion strains, locus YHR129C, strain ARP1, hits give low values 0.989 | S. cerevisiae deletion strains, locus YHR200W, strain rpn10, hits give low values 1 | S. cerevisiae deletion strains, locus YIL066C, strain RNR3, hits give low values 0.948 | S. cerevisiae deletion strains, locus YIL073C, strain SPO22, hits give low values 0.977 | S. cerevisiae deletion strains, locus YIL125W, strain kgd1, hits give low values 0.993 | S. cerevisiae deletion strains, locus YIR030C, strain dcg1, hits give low values 0.987 | [18] 1.05 and 1.06 | S. cerevisiae deletion strains, locus YJL134W, strain LCB3, hits give low values 0.98 | S. cerevisiae deletion strains, locus YJL168C, strain set2, hits give low values 0.988 | S. cerevisiae deletion strains, locus YJL187C, strain SWE1 (second series), hits give low values 1.01 | [19] 0.991 | S. cerevisiae deletion strains, locus YKL009W, strain mrt4, hits give low values 0.976 | S. cerevisiae deletion strains, locus YKL068W, hits give low values 0.991 | S. cerevisiae deletion strains, locus YKL085W, strain MDH1 (second series), hits give low values 0.995 | S. cerevisiae deletion strains, locus YKL085W, strain MDH1, hits give low values 0.995 | [9] 0.983 | S. cerevisiae deletion strains, locus YKR001C, strain vps1, hits give low values 0.974 | [10] 0.961 | S. cerevisiae deletion strains, locus YLR058C, strain SHM2, hits give low values 0.979 | S. cerevisiae deletion strains, locus YLR102C, strain apc9, hits give low values 0.99 | [20] 1.03 | S. cerevisiae deletion strains, locus YLR268W, strain sec22, hits give low values 0.956 | S. cerevisiae deletion strains, locus YLR371W, strain rom2, hits give low values 0.967 | S. cerevisiae deletion strains, locus YLR418C, strain cdc73, hits give low values 1 | S. cerevisiae deletion strains, locus YML016C, strain PPZ1, hits give low values 0.978 | S. cerevisiae deletion strains, locus YML032C, strain rad52, hits give low values 0.982 | S. cerevisiae deletion strains, locus YML124C, strain tub3, hits give low values 0.992 | S. cerevisiae deletion strains, locus YMR078C, strain ctf18, hits give low values 0.989 | S. cerevisiae deletion strains, locus YMR223W, strain ubp8, hits give low values 1 | [12] 0.989 | S. cerevisiae deletion strains, locus YNL067W, strain RPL9B, hits give low values 1.04 | [21] 0.989 | S. cerevisiae deletion strains, locus YNL233W, strain BNI4, hits give low values 1.03 | S. cerevisiae deletion strains, locus YNL250W, strain rad50, hits give low values 0.992 | S. cerevisiae deletion strains, locus YNL271C, strain bni1, hits give low values 0.993 | S. cerevisiae deletion strains, locus YNL298W, strain CLA4, hits give low values 0.989 | S. cerevisiae deletion strains, locus YNL307C, strain MCK1, hits give low values 0.982 | S. cerevisiae deletion strains, locus YNR052C, strain pop2, hits give low values 1.04 | [14] 0.932 | S. cerevisiae deletion strains, locus YOL012C, strain htz1 0.896 | S. cerevisiae deletion strains, locus YOL147C, strain pex11, hits give low values 0.984 | S. cerevisiae deletion strains, locus YOR061W, strain CKA2, hits give low values 0.934 | S. cerevisiae deletion strains, locus YOR069W, strain VPS5, hits give low values 0.996 | S. cerevisiae deletion strains, locus YOR136W, strain idh2, hits give low values 1 | S. cerevisiae deletion strains, locus YOR144C, strain elg1, hits give low values 0.997 | S. cerevisiae deletion strains, locus YOR184W, strain ser1, hits give low values 0.964 | [22] 1.07 | S. cerevisiae deletion strains, locus YOR316C, strain cot1, hits give low values 0.997 | [16] 0.978 | [23] 1.05 | S. cerevisiae deletion strains, locus YPR119W, strain clb2, hits give low values 0.992 | S. cerevisiae deletion strains, locus YPR141C, strain kar3, hits give low values 0.982 | S. cerevisiae deletion strains, locus YPR163C, strain tif3, hits give low values 0.99 | S. cerevisiae deletion strains, locus YPR167C, strain met16, hits give low values 0.992 | S. cerevisiae deletion strains, strain wtn01, hits give low values 0.967

CC[N+](CC)(CC)CC(=O)Nc1c(C)cccc1C
inactive: S. cerevisiae deletion strains, locus YAL040C, strain CLN3, hits give low values 0.958 | S. cerevisiae deletion strains, locus YCL061C, strain MRC1 (second series), hits give low values 0.999 | [4] 1 | S. cerevisiae deletion strains, locus YDR363W, strain ESC2, hits give low values 1.02 | S. cerevisiae deletion strains, locus YER002W, strain NOP16, hits give low values 1.01 | [6] 1.02 | [7] 1 | [11] 1 | S. cerevisiae deletion strains, locus YNL128W, strain TEP1, hits give low values 1.01 | [13] 0.995 | S. cerevisiae deletion strains, locus YNL175C, strain NOP13, hits give low values 1 | S. cerevisiae deletion strains, locus YNL197C, strain WHI3, hits give low values 1.01 | S. cerevisiae deletion strains, locus YNL224C, strain SQS1, hits give low values 0.999 | S. cerevisiae deletion strains, locus YOR083W, strain WHI5 (second series), hits give low values 0.999 | [15] 1.01

CC[N+](CC)(CC(=O)Nc1c(C)cccc1C)Cc1ccccc1
inactive: [8] 0.962 | [17] 0.878 | [18] 0.916 | [19] 0.897 | [21] 0.851 | [22] 0.899 | [23] 0.868
active: [20] 0.814
